Values joined by “and” are separate entries in the source; they are usually repeats but may differ in a detail not shown here. Equal entries are not always repeated. Compounds without any hit were thinned out: in the full panel of roughly 79,000, 15% have a hit. A number with no mark means an inactive call. Active and inactive are the calls of the source. No stated cut-off is given here; in the data, active means growth inhibition above about 70%; inactive means the rest.
Key:
[1] = NCI Yeast Anticancer Drug Screen. Data for the rad50 strain (AID 155);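 further: 0% = growth of vehicle-only cultures of the same strain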; conditions: S. cerevisiae rad50 strain growth inhibition; at 50.0 µM; hits give high values
In short: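 Vehicle-treated cultures provide the reference for the growth inhibition reported for compound-exposed, repair-deficient yeast.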

[2] = NCI Yeast Anticancer Drug Screen. Data for the mec2-1 strain (AID 157); conditions: S. cerevisiae mec2-1 strain, hits give high values
In short: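 Mutant yeast (mec2-1) grown with compound; growth inhibition relative to vehicle control reported.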

[3] = NCI Yeast Anticancer Drug Screen. Data for the sgs1 mgt1 strain (AID 161);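 further: 0% = growth of cultures given vehicle only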; conditions: S. cerevisiae sgs1 mgt1 strain, hits give high values
In short: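 Growth of a repair-deficient yeast mutant was monitored after compound treatment and expressed as inhibition relative to vehicle-treated cultures.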

[4] = NCI Yeast Anticancer Drug Screen. Data for the cln2 rad14 strain (AID 165);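 further: 0% = growth equal to vehicle treated cultures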; conditions: S. cerevisiae cln2 rad14 strain, hits give high values
In short: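 Readout is yeast growth inhibition versus vehicle-treated controls, using a strain with cln2 and rad14 alterations exposed to compound.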

[5] = NCI Yeast Anticancer Drug Screen. Data for the bub3 strain (AID 167); conditions: S. cerevisiae bub3 mutant strain, hits give high values
In short: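 Mutant yeast screening strain plus compound; vehicle-treated cultures serve as the 0% inhibition reference.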

[6] = NCI Yeast Anticancer Drug Screen. Data for the mlh1 rad18 strain (AID 175); conditions: S. cerevisiae mlh1 rad18 strain growth inhibition, hits give high values
In short: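 Genetically defined yeast (DNA repair-deficient) exposed to compounds; growth inhibition determined relative to vehicle.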

[7] = at 5.0 µM (retest, dose inferred, filed as 0.5)
[8] = at 50.0 µM (retest, dose inferred, filed as 5.0)

Compound	growth inhibition [1]	growth inhibition ([2]; at 50.0 µM)	growth inhibition ([3]; at 50.0 µM)	growth inhibition ([4]; at 50.0 µM)	growth inhibition ([5]; at 50.0 µM)	growth inhibition ([6]; at 50.0 µM)	growth inhibition [2, 7] [%]	growth inhibition [2, 8]	growth inhibition [3, 7] [%]	growth inhibition [3, 8]	growth inhibition [4, 7]	growth inhibition [4, 8]	growth inhibition [5, 7]	growth inhibition [5, 8]	growth inhibition [6, 7]	growth inhibition [6, 8]
CC(CCC(=O)O)C1CCC2C3C(O)CC4CC(O)CCC4(C)C3CC(O)C12C (configuration not stated)	42.7% and 3.65%	46.2% and -12.6%	45.4% and -17.3%	47.6% and 0.9%	46.7% and -9.35%	35.9% and 14.2%										
Oc1ccc(Br)cc1Sc1cc(Br)ccc1O		99.7% (active)	99.7% (active)	99.4% (active)	99.2% (active)	99.5% (active)	28	99% (active)	26	100% (active)	14%	98% (active)	16%	99% (active)	53%	99% (active)
Cc1cc(C)c(C(=O)C(C)C(c2ccccc2)c2ccc(Cl)cc2)c(C)c1 (configuration not stated)	-16.4% and -14.6%		-12.8% and -16.1%	17.8% and -2.55%	-8.7% and -10.6%	-15.2% and -2.45%										
COC1C(O)C(O)C(O)C(O)C1O (configuration not stated)	0.95% and -11.2%	-4.8% and -13.4%		21.2% and 9.9%	-3.1% and -31.4%	-0.45% and -15.6%										
COc1cc(C=O)ccc1O		-0.35% and 2.65%	-5.95% and 15.9%	4.45% and 6.3%	-1.9% and 13.4%	7.75% and 14.2%										
C=C1C(=O)OC2CC1C(OC(=O)/C=C/c1ccccc1)C/C(C)=C/CC/C(C)=C/CCC2(C)O (configuration not stated)		81.7% (active)	84.8% (active)	83% (active)	80% (active)	75.9% (active)	54	96% (active)	60	95% (active)	84% (active)	95% (active)	88% (active)	95% (active)	77% (active)	94% (active)
CCC(C(=O)O)C(=O)O.[NH-]CC[NH-].[Pt+2]	-23.6% and -13.2%	-8% and -3.95%	-8.05% and -16.4%		1.3% and 2%	-10.8% and -24%										
O=C1OCC/C1=C\c1ccco1	9.55% and -9.2%	2.2% and 3.9%	6.15% and 9.15%	-19.1% and 10.9%		10.3% and -6.35%										
O=C1OC(c2ccccc2)=N/C1=C\c1ccccc1O	-4.65% and -9.75%		-0.2% and -1.3%	2.6% and 7.3%	-1.7% and -13.6%	-21.1% and -0.55%										
C[C@@]1(CO)[C@H](O)CC[C@@]2(C)[C@H]1CC[C@H]1C[C@@H]3C[C@@]12CC[C@@]3(O)COC(=O)CN		57.1%	61.6%	22.9%	91.7% (active)	93.8% (active)	-1	98% (active)	-1	46%	-12%	49%	11%	33%	6%	97% (active)
CCOC(=O)c1ccc(O)c(O)c1		-28.1% and 6.75%	-6.65% and 4.05%	-12.2% and 8.9%	-11.8% and 0.7%	-8.8% and -5.75%										
CN1CCC(CN2c3ccccc3Sc3ccccc32)C1 (configuration not stated)		-22.9%	21.1%	51.2%	19.4%	32.2%	2	-27%	-8	11%	-17%	-1%	26%	6%	11%	16%
Cc1cccc2c(N)c3ccccc3nc12		43.3%	73.7% (active)	45.6%	45%	67.8%	3	13%	1	7%	6%	15%	0%	-9%	6%	24%
S=C(S)NCCNC(=S)S.[Cu+2]	1.15% and 27.4%	-8.7% and -11.9%	-0.6% and 6.45%	-41.2% and -56.4%		5.3% and -15.5%										
O=C1c2ccccc2Cc2cccc(Cl)c21		24.3%	28.6%	17.4%	13.8%	33%	6	15%	4	13%	0%	5%	1%	19%	2%	17%
Cc1cc(=O)cc(C)o1	-11.2% and 18.4%	-12.8% and 5.6%	-10.2% and -20.6%		2.35% and -5.85%	-8.55% and 0.05%										
CCOC(=O)CNC(=O)C(Cc1ccccc1)NC(=O)c1ccccc1N (configuration not stated)	14% and 12.7%	-1.7% and -2.6%	-0.1% and 9.95%	-5.4% and -6.3%		7.25% and 4.15%										
Oc1c(C(Nc2ccccc2)c2ccccc2)ccc2cccnc12 (configuration not stated)		81.2% (active)	99% (active)	96.2% (active)	84% (active)	96% (active)	-2	97% (active)	-4	94% (active)	-4%	92% (active)	-8%	94% (active)	0%	92% (active)
O=C1NC(=O)C(=Nc2c(O)[nH]c(=O)[nH]c2=O)C(=O)N1	2.65% and -11%	-11.9% and -14.3%	2.3% and -10.6%		1.1% and 16.6%	12.1% and -13.1%										
CC(=O)OCC1OC(n2c(-c3ccccc3)cc(-c3ccccc3)c(C#N)c2=O)C(OC(C)=O)C(OC(C)=O)C1OC(C)=O (configuration not stated)	-14.3% and -1.45%	-3.7% and 6.6%	1.8% and 3.45%	23.6% and 0.7%	5.4% and 3.9%	16% and -2.25%										
